Where a name gives a salt, the structure may show the parent alone.
Test system: RIVA
Experiment: growth inhibition by drug plus 177Lu-lilotomab satetraxetan (1 - RLU/untreated control) (fraction); higher = stronger inhibition
Conditions: 100 nM; time (day): 6; 177Lu-lilotomab satetraxetan 0.5 ug/ml
Procedure, shortened: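 Growth inhibition was calculated from RealTime-Glo RLU against untreated no-drug wells. Values equal 1 − RLU/mean of 48 untreated no-drug wells per plate, read daily from day 3 after 1 h at 37°C. RIVA and U-2932 cells, with or without 18 h pretreatment by a radiolabelled anti-CD37 antibody conjugate (~600 MBq/mg; 0.5 µg/ml RIVA, 1 µg/ml U-2932), were washed and plated at 3,000 cells/well on compound-printed plates at 10/100 nM (RIVA) or 10/1,000 nM (U-2932).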

First: CCc1c2c(nc3ccc(OC(=O)N4CCC(N5CCCCC5)CC4)cc13)-c1cc3c(c(=O)n1C2)COC(=O)[C@]3(O)CC [Irinotecan HCl Trihydrate (Campto)]
Second: CC(=O)c1c(C)c2cnc(Nc3ccc(N4CCNCC4)cn3)nc2n(C2CCCC2)c1=O
The “growth inhibition by drug plus 177Lu-lilotomab satetraxetan” value (“growth inhibition” for short) of the first is higher: 0.741 for the first, 0.392 for the second.

Compared with `S=C(NCc1ccc2c(c1)OCO2)N1CCN(c2ncnc3c2oc2ccccc23)CC1` [Amuvatinib (MP-470)], `c1ccc(-c2nn3c(c2-c2ccnc4cc(OCCN5CCOCC5)ccc24)CCC3)nc1` is lower in “growth inhibition” value: 0.677 for the first, 0.459 for the second.

Going from `COc1ccc2c3n(c(=NC(=O)c4cccnc4)nc2c1OC)CCN3` to `COc1cc2ncnc(Nc3cccc(Br)c3)c2cc1OC`, the “growth inhibition” value falls from 0.551 to 0.467.

Compared with `C#Cc1cccc(Nc2ncnc3cc(OCCOC)c(OCCOC)cc23)c1` [Erlotinib HCl], `COc1cc(Nc2ncc3c(n2)-c2ccc(Cl)cc2C(c2c(F)cccc2OC)=NC3)ccc1C(=O)O` [MLN8237 (Alisertib)] is higher in “growth inhibition” value: 0.724 for the first, 0.873 for the second.

Compared with `Cc1ccc(-c2cc(C(F)(F)F)nn2-c2ccc(S(N)(=O)=O)cc2)cc1` [Celecoxib], `O=C(NCCS(=O)(=O)c1ccc(C(F)(F)F)cn1)c1ccc(Cl)cc1` is higher in “growth inhibition” value: 0.425 for the first, 0.521 for the second.

Going from `N#CC[C@H](C1CCCC1)n1cc(-c2ncnc3[nH]ccc23)cn1` to `CC(C)c1ccc(Cn2ccc3c4c(N)nc(NC5CC5)nc4ccc32)cc1`, the “growth inhibition” value rises from 0.348 to 0.799.

Going from `CCc1cncnc1N1CCN(Cc2nc3ccc(C(F)(F)F)cc3[nH]2)CC1` to `Cc1cc(Nc2cc(N3CCN(C)CC3)nc(/C=C/c3ccccc3)n2)n[nH]1`, the “growth inhibition” value falls from 0.514 to 0.357.

Going from `CCN(CC)C(=S)SSC(=S)N(CC)CC` [Disulfiram (Antabuse)] to `CC/C(=C(\c1ccccc1)c1ccc(OCCN(C)C)cc1)c1ccccc1` [Tamoxifen Citrate (Nolvadex)], the “growth inhibition” value rises from 0.386 to 0.802.

Going from `CC(C)[C@H](C(=O)Nc1ccc(C(=O)NO)cc1)c1ccccc1` to `CC(C)(C)c1[nH]cnc1/C=c1\[nH]c(=O)/c(=C/c2ccccc2)[nH]c1=O` [NPI-2358 (Plinabulin)], the “growth inhibition” value rises from 0.94 to 0.976.

Going from `CC(=O)O[C@]1(C(C)=O)CC[C@H]2[C@@H]3C=C(C)C4=CC(=O)CC[C@]4(C)[C@H]3CC[C@@]21C` [Megestrol Acetate] to `CCC1=C[C@@H]2CN(C1)Cc1c([nH]c3ccccc13)[C@@](C(=O)OC)(c1cc3c(cc1OC)N(C)[C@H]1[C@@](O)(C(=O)OC)[C@H](OC(C)=O)[C@]4(CC)C=CCN5CC[C@]31[C@@H]54)C2` [Vinorelbine (Navelbine)], the “growth inhibition” value rises from 0.508 to 0.987.

Compared with `N#Cc1ccc(C(c2ccc(C#N)cc2)n2cncn2)cc1` [Letrozole], `Cc1ccc(S(=O)(=O)C=CC#N)cc1` is higher in “growth inhibition” value: 0.401 for the first, 0.452 for the second.

First: COc1cccc2c1C(=O)c1c(O)c3c(c(O)c1C2=O)C[C@@](O)(C(=O)CO)C[C@@H]3O[C@H]1C[C@H](N)[C@H](O)[C@H](C)O1 [Doxorubicin (Adriamycin)]
Second: Cn1cc(C2=C(c3ccc(Cl)cc3Cl)C(=O)NC2=O)c2ccccc21
The “growth inhibition” value of the first is higher: 0.968 for the first, 0.492 for the second.

Compared with `O=c1[nH]cc(F)c(=O)[nH]1` [Adrucil (Fluorouracil)], `CN(N=O)C(=O)N[C@@H](C=O)[C@@H](O)[C@H](O)[C@H](O)CO` [Streptozotocin (Zanosar)] is lower in “growth inhibition” value: 0.512 for the first, 0.445 for the second.

From the supplement of paper PMC6897291
